{"source": "the antibiotic and cytotoxicity screens of Wong et al. (2023)", "note": "The whole screen tested about 39,000 compounds, of which about 3,300 (8.5%) were called active. What follows is part of a selection rich in actives, with near analogues and random picks from the rest."}
{"system": "HepG2", "test": "cytotoxicity call (relative viability < 0.9)", "details": "10 µM"}
{"smiles": "C[C@@H]1CCCCO[C@H](CN(C)C(=O)NC2CCCCC2)[C@H](C)CN([C@@H](C)CO)C(=O)c2cc(NC(=O)Cc3ccccc3)ccc2O1", "cytotoxicity call": "inactive"}
{"smiles": "COc1ccccc1-c1cnc2c(c1)C(=O)N([C@@H](C)CO)C[C@@H](C)[C@@H](CN(C)C(=O)c1cccnc1)O2", "cytotoxicity call": "inactive"}
{"smiles": "C[C@@H]1CCCCO[C@H](CN(C)S(=O)(=O)c2ccc(Cl)cc2)[C@@H](C)CN([C@H](C)CO)C(=O)c2cc(NC(=O)NC3CCCCC3)ccc2O1", "cytotoxicity call": "inactive"}
{"smiles": "C[C@H](CO)N1C[C@H](C)[C@H](CN(C)S(=O)(=O)c2cccs2)Oc2ccc(NC(=O)Nc3cccc4ccccc34)cc2CC1=O", "cytotoxicity call": "inactive"}
{"smiles": "O=C(N/N=C/c1ccc(CO)o1)c1ccccn1", "cytotoxicity call": "inactive"}
{"smiles": "C[C@@H]1CN([C@@H](C)CO)S(=O)(=O)c2ccc(C#Cc3ccncc3)cc2O[C@H]1CN(C)C(=O)C1CCCCC1", "cytotoxicity call": "active"}
{"smiles": "Cc1ncc(CO)c(CO)c1O", "cytotoxicity call": "inactive"}
{"smiles": "Cc1ccc(S(=O)(=O)N(C)C[C@H]2Oc3ccc(NC(=O)Nc4cccc5ccccc45)cc3CC(=O)N([C@@H](C)CO)C[C@@H]2C)cc1", "cytotoxicity call": "inactive"}
{"smiles": "CCC(=O)N(C)C[C@H]1Oc2ncc(C#C[C@H](C)O)cc2C(=O)N([C@H](C)CO)C[C@H]1C", "cytotoxicity call": "inactive"}
{"smiles": "C[C@@H]1CN([C@H](C)CO)C(=O)c2cc(N(C)C)ccc2O[C@@H](C)CCCCO[C@@H]1CN(C)S(C)(=O)=O", "cytotoxicity call": "inactive"}
{"smiles": "Cc1cc(-c2ccccc2)nc(SCc2ccccc2)c1C#N", "cytotoxicity call": "active"}
{"smiles": "C[C@H](CO)N1C[C@H](C)[C@H](CN(C)C(=O)Nc2ccccc2)Oc2ccc(NS(=O)(=O)c3cn(C)cn3)cc2C1=O", "cytotoxicity call": "active"}
{"smiles": "C[C@H](CO)N1C[C@H](C)[C@H](CN(C)S(=O)(=O)c2cn(C)cn2)Oc2ccc(NS(=O)(=O)c3ccc(F)cc3)cc2C1=O", "cytotoxicity call": "inactive"}
{"smiles": "COc1cccc(S(=O)(=O)Nc2ccc3c(c2)[C@H]2C[C@H](CC(=O)NC4CCCCC4)O[C@@H](CO)[C@H]2O3)c1", "cytotoxicity call": "inactive"}
{"smiles": "CCS(=O)(=O)N1CC[C@]2(CC1)CN(Cc1ccc3c(c1)OCO3)[C@H](CO)c1c2c2ccc(cc2n1C)OC", "cytotoxicity call": "inactive"}
{"smiles": "C[C@@H]1CN([C@H](C)CO)C(=O)c2cccc(NS(=O)(=O)c3cn(C)cn3)c2O[C@H]1CN(C)S(=O)(=O)c1ccc(Cl)cc1", "cytotoxicity call": "inactive"}
{"smiles": "CS(=O)(=O)CCNCc1nc(-c2ccc3ncnc(Nc4ccc(OCc5cccc(F)c5)c(Cl)c4)c3c2)cs1", "cytotoxicity call": "inactive"}
{"smiles": "C[C@@H]1CN([C@@H](C)CO)S(=O)(=O)c2ccc(-c3ccc(C(=O)N(C)C)cc3)cc2O[C@H]1CN(C)C(=O)C1CCOCC1", "cytotoxicity call": "inactive"}
